Data reported in ChEMBL document CHEMBL4513141, “CO-ADD screening of NIH (USA) - Clinical Collection” (2021).
Results with a measured potency or affinity are listed apart.

Legend:
[1] = system: Klebsiella pneumoniae; settings: Concentration 20 uM; ASSAY_TEST Inhibition of Bacterial Growth; detection method Absorption (OD600); MEDIA CAMHB; plate type 384well; NBS; CORNING #3640; time 18 hr
[2] = system: Candida albicans; settings: 20 µM
[3] = system: Cryptococcus neoformans; settings: Concentration 20 uM; ASSAY_TEST Inhibition of Fungal Growth; detection method Resazurin; Absorption (OD600-OD570); plate type 384well; NBS; CORNING #3640

SMILES	Inhibition [1]	Inhibition [2]	Inhibition [3]
CCOC(=O)c1cncn1[C@H](C)c1ccccc1 [ETOMIDATE]	12.64%	0.03%	0.21%
CC(C)[C@]12O[C@H]1[C@@H]1O[C@]13[C@]1(O[C@H]1C[C@H]1C4=C(CC[C@@]13C)C(=O)OC4)[C@@H]2O [TRIPTOLIDE]	7.24%	1.65%	-8.43%
C#C[C@]1(OC(C)=O)CC[C@H]2[C@@H]3CCC4=CC(=O)CC[C@@H]4[C@H]3CC[C@@]21C [NORETHINDRONE ACETATE]	-0.71%	6.32%	-4.57%
Cc1ccnc2c1NC(=O)c1cccnc1N2C1CC1 [NEVIRAPINE]	10.08%	2.39%	-2.57%
CCN(C(C)=O)c1cccc(-c2ccnc3c(C#N)cnn23)c1 [ZALEPLON]	6.53%	-0.36%	-1.32%
Br.CN1[C@@H]2CC(OC(=O)[C@H](CO)c3ccccc3)C[C@H]1[C@@H]1O[C@@H]12.O.O.O (stereo partly specified)	13.1%	2.39%	-4.17%
C#CCN(C)[C@H](C)Cc1ccccc1.Cl [SELEGILINE HYDROCHLORIDE]	8.65%	4.68%	1.77%
CN(C)CCC=C1c2ccccc2CCc2ccccc21.Cl [AMITRIPTYLINE HYDROCHLORIDE]	11.13%	3.15%	-4.46%
C[C@]12Cc3c[nH]nc3C[C@@H]1CC[C@@H]1[C@@H]2CC[C@@]2(C)[C@H]1CC[C@]2(C)O [STANOZOLOL]	7.49%	8.82%	-7.23%
Cn1c(=O)c2nc[nH]c2n(C)c1=O.O [THEOPHYLLINE]	1.07%	3.65%	7.56%
NCCc1ccccn1	3.21%	3.53%	-5.04%
CN/C(=N\CCSCc1nc[nH]c1C)NC#N [CIMETIDINE]	3.14%	3.16%	2.1%
Cc1nnc2n1-c1ccc(Cl)cc1C(c1ccccc1)=NC2 [ALPRAZOLAM]	8.67%	1.98%	-4.87%
CC[C@@H](C(N)=O)N1CCCC1=O	13.35%	2.36%	-2.67%
O=C1Nc2ccc(Cl)cc2C(c2ccccc2Cl)=NC1O (stereo unspecified) [LORAZEPAM]	-5.27%	5.15%	-2.1%
CC(C)c1cccc(C(C)C)c1O [PROPOFOL]	12.14%	2.62%	-1.51%
Nc1nc(F)nc2c1ncn2[C@@H]1O[C@H](CO)[C@@H](O)[C@@H]1O [FLUDARABINE]	6.42%	0.49%	-5.72%
COc1ccc2[nH]cc(CCN)c2c1 [5-METHOXYTRYPTAMINE]	5.41%	3.97%	-39.41%
COCCCOc1ccnc(C[S+]([O-])c2nc3ccccc3[nH]2)c1C (stereo unspecified) [RABEPRAZOLE]	14.6%	5.74%	-21.21%

SMILES	Inhibition [1]	Inhibition [2]	Inhibition [3]
CCC(COC(=O)c1cc(OC)c(OC)c(OC)c1)(c1ccccc1)N(C)C.O=C(O)/C=C\C(=O)O (stereo unspecified)	22.71%	3.77%	-7.66%
O=C(O)CCCc1ccc(N(CCCl)CCCl)cc1 [CHLORAMBUCIL]	9.18%	2.65%	0.85%
c1ccc2c3c([nH]c2c1)CNCC3 [TRYPTOLINE]	13.54%	3.92%	-5.61%
CN1CCN2c3ncccc3Cc3ccccc3C2C1 (stereo unspecified) [MIRTAZAPINE]	5.61%	4.27%	3.57%
C=C(C)[C@@H]1[C@H]2OC(=O)[C@@H]1[C@]1(O)C[C@H]3O[C@]34C(=O)O[C@H]2[C@]14C.CC(C)(O)[C@@H]1[C@H]2OC(=O)[C@@H]1[C@]1(O)C[C@H]3O[C@]34C(=O)O[C@H]2[C@]14C	10.94%	2.79%	-5.47%
COc1cc(N)c(Cl)cc1C(=O)NC1CN2CCC1CC2.Cl.O (stereo unspecified) [ZACOPRIDE HYDROCHLORIDE]	-4%	5.47%	0.38%
c1cncc([C@@H]2CCCN2)c1 [NORNICOTINE]	9.44%	3.55%	-7.65%
COC(=O)C[C@](O)(CCCC(C)(C)O)C(=O)O[C@@H]1C(OC)=C[C@]23CCCN2CCc2cc4c(cc2[C@H]13)OCO4 [OMACETAXINE MEPESUCCINATE]	9.21%	3.16%	1.94%
CN1C(=O)CN=C(c2ccccc2)c2cc([N+](=O)[O-])ccc21 [NIMETAZEPAM]	13.4%	0.89%	-7.7%
CN1CCC[C@H]1c1cccnc1 [NICOTINE]	-4.81%	1.61%	-2.7%
CCOC(=O)c1ncn2c1CN(C)C(=O)c1cc(F)ccc1-2 [FLUMAZENIL]	-2%	0.3%	-8.54%
CN[C@@H]1C[C@@H](c2ccc(Cl)c(Cl)c2)c2ccccc21.Cl [INDATRALINE HYDROCHLORIDE]	-0.11%	2.5%	-6.06%
C=C1C[C@@H]2[C@H](CC[C@]3(C)C(=O)CC[C@@H]23)[C@@]2(C)C=CC(=O)C=C12 [EXEMESTANE]	6.02%	5.81%	-8.06%
C=C(C)CN1CC[C@]23c4c5ccc(O)c4O[C@H]2c2[nH]c4ccccc4c2C[C@@]3(O)C1C5.Cl.O	12.32%	1.9%	-7.24%
N=C(NCc1ccc(Cl)cc1)SCCCc1c[nH]cn1 [CLOBENPROPIT]	6.85%	2.99%	-0.61%
CS(=O)(=O)Nc1ccc(Cc2noc(-c3ccc4[nH]cc(CCN)c4c3)n2)cc1.O.O	11.61%	2.75%	-39.59%
CC1CCC[C@H](O)CCCCCc2cc(O)cc(O)c2C(=O)O1 (stereo partly specified)	3.64%	2.99%	-2.51%
NC(=O)C[S+]([O-])C(c1ccccc1)c1ccccc1 (stereo unspecified) [MODAFINIL]	7.6%	2.96%	-0.59%
CCC1(c2ccc(N)cc2)CCC(=O)NC1=O (stereo unspecified) [AMINOGLUTETHIMIDE]	3.02%	2.63%	-5.32%

SMILES	Inhibition [1]	Inhibition [2]	Inhibition [3]
Cl.O[C@@H]1CCCC[C@H]1N1CCC(c2ccccc2)CC1	4.06%	3.46%	-7.38%
CNC1=Nc2ccc(Cl)cc2C(c2ccccc2)=[N+]([O-])C1 [CHLORDIAZEPOXIDE]	19.46%	2.53%	-9.21%
CC(NC(C)(C)C)C(=O)c1cccc(Cl)c1.Cl (stereo unspecified) [BUPROPION HYDROCHLORIDE]	2.52%	4.99%	3.12%
Cc1cc(NS(=O)(=O)c2ccc(N)cc2)no1 [SULFAMETHOXAZOLE]	4.09%	6.42%	2.83%
Nc1nc2ccc(Cl)cc2c2nc(-c3ccco3)nn12 [CGS-15943]	10.58%	6.09%	-14.37%
C[C@]12CCC(=O)C=C1CC[C@@H]1[C@@H]2CC[C@@]2(C)[C@H]1CC[C@]2(C)O [METHYLTESTOSTERONE]	12.33%	4.22%	0%
CC(=O)OCC[N+](C)(C)C.[Cl-] [ACETYLCHOLINE CHLORIDE]	16.59%	1.39%	-1.88%
CCCCCNC(=N)N/N=C/c1c[nH]c2ccc(OC)cc12.O=C(O)/C=C\C(=O)O [TEGASEROD MALEATE]	6.68%	0.86%	-67.8%
Cl.O=C1CC[C@@]2(O)[C@H]3Cc4ccc(O)c5c4[C@@]2(CCN3CC2CC2)[C@H]1O5 [NALTREXONE HYDROCHLORIDE]	13%	3.06%	0.92%
COc1cc2c(cc1OC)[C@@]13CCN4CC5=CCO[C@H]6CC(=O)N2[C@H]1[C@H]6[C@H]5C[C@H]43 [BRUCINE]	6.18%	2.36%	-1.81%
CN(C)CCc1c[nH]c2ccc(Cn3cncn3)cc12.O=C(O)c1ccccc1 [RIZATRIPTAN BENZOATE]	7.74%	5.06%	-5.39%
CCCN1C[C@H](CSC)C[C@@H]2c3cccc4[nH]cc(c34)C[C@H]21.CS(=O)(=O)O [PERGOLIDE MESYLATE]	13.95%	2.85%	-3.89%
CCN(CC)CCOC(=O)C(O)(c1ccccc1)c1ccccc1.Cl	9.09%	3.32%	-7.17%
CCOC(=O)C1(c2ccccc2)CCN(CCC(C#N)(c2ccccc2)c2ccccc2)CC1.Cl [DIPHENOXYLATE HYDROCHLORIDE]	2.24%	4.81%	-16.2%
CC(C)C(=O)Nc1ccc([N+](=O)[O-])c(C(F)(F)F)c1 [FLUTAMIDE]	13.37%	3.45%	1.08%
CCOC(=O)C1=C(COCCN)NC(C)=C(C(=O)OC)C1c1ccccc1Cl (stereo unspecified) [AMLODIPINE]	0.34%	4.94%	-10.38%
CN(C)CCOc1ccc(/C(=C(/CCCl)c2ccccc2)c2ccccc2)cc1.O=C(O)CC(O)(CC(=O)O)C(=O)O [TOREMIFENE CITRATE]	8.47%	1.73%	-7.47%
C[N+]1(CCC(C(N)=O)(c2ccccc2)c2ccccc2)CCCCC1.[Br-] [FENPIVERINIUM BROMIDE]	-3.21%	3.32%	-1.41%
C[N+]1(C)CCN(c2ccccc2)CC1.[I-] [DIMETHYLPHENYLPIPERAZINIUM IODIDE]	19.04%	2.58%	-7.47%
